The panel holds about 83,000 compounds, 20% with a hit somewhere; the sample as a whole holds those more often.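 Compound tested at a single concentration for 48 hours in 96-well plates; a percent growth value below 10 was scored as active.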 Values without a mark were called inactive. Activity calls are given as the source filed them.

Holding throughout (assay): NCI-60 one-dose screen, 48 h (100 = growth as untreated, 0 = no growth, -100 = all killed)
Holding throughout (details): 10 µM unless noted

The subject of test [1] is DU-145 prostate.
Test [2] relates to MALME-3M melanoma.
The subject of test [3] is MDA-MB-231 breast.
For test [4], the system named is RXF 393 renal.
The test system of test [5] is SF-268 CNS.
The subject of test [6] is SF-295 CNS.
The test system of test [7] is SF-539 CNS.
The test system of test [8] is UACC-257 melanoma.
Test [9] deals with M14 melanoma.

Regarding `CC(C)CSc1nc(N)nc2c1ncn2C1OC(CO)C(O)C1O` (stereo unspecified), the growth is 115% in [1]; 99.5% in test [2]; 104% in [3]; 98.7% in [4]; 99.9% in test [5]; 72.3% in test [6]. In addition, the growth was 94.7% in test [7], 104% in test [8] and 116% in test [9].
With `Cc1cc2nc(NC(=O)CN3CCN(CCN4C(=O)c5cccc6cccc(c56)C4=O)CC3)sc2cc1C`, the growth in test [1] was 91.7%; in test [2], 89.5%; in test [3] it was 92.4%; in test [4] it was 87.5%; in [5], 86.3%; in [6], 91.2%. Further, the values for the growth in test [7], in test [8] and in [9] were 80.9%, 99.2% and 94.3%, respectively.
Take `CCc1nc(N)nc(N)c1C#CC(C)c1ccc(-c2ccncc2)cc1Cl` (stereo unspecified): the growth was 21.1% in [1]; 39.6% in test [2]; 43.3% in test [3]; 32.9% in test [4]; 16.6% in test [5]; 10.1% in [6]. Also, the results for the growth in test [7], in test [8] and in test [9] were 4.42% (active), 31.9% and 1.01% (active), respectively.
Consider `CC(=O)c1cc2c(N)c(C(=O)Nc3cccc4ccccc34)sc2nc1C`, for which the growth in test [1] was 15.5%; in test [2], 56.2%; in [3], 26.2%; in [4] it was 10.4%; in [5], 56.3%; in [6] it was 19.8%. In addition, the growth in test [7] was -15% (active); in [8], 59.8%; in [9] it was 3.93% (active).
With `COc1cc2c(cc1O)CC[C@@H]1[C@@H]2CC[C@]2(C)[C@@H](OCCN(C)C)CC[C@@H]12`, the growth in test [1] is 12.8%; in test [2], 16.7%; in test [3], 16.2%; in test [4] it was 52.4%; in [5] it was 56.2%; in test [6], -4.56% (active). The growth in test [7] was 4.14% (active); in test [8], -18.2% (active); in test [9] it was 0.0496% (active).
Consider `CCOc1ccc(-n2nc(C(=O)Nc3cc(OC)c(OC)c(OC)c3)nc2-c2cc(OC)c(OC)c(OC)c2)cc1`, for which the growth in [1] is 99.1%; in [2], 85.2%; in [3] it was 50.5%; in test [4], 83.8%; in test [5], 92.1%; in [6], 95.9%. Further, the growth in [7] is 87.8%; in [8], 93.1%; in test [9], 91.5%.
Turning to `Clc1ccc2c(NCCCCNc3nc(N4CCCCC4)nc4ccccc34)ccnc2c1`, the growth in test [1] was 27.6%; in test [2], -81.8% (active); in [3] it was -51.3% (active); in [4], -62.8% (active); in test [5] it was 19.9%; in test [6] it was -54.8% (active). Also, the values for the growth in test [7], in [8] and in test [9] were -86.7% (active), -83.5% (active) and -84.6% (active), respectively.
`CCCCC(=O)OCC1OC(n2cnc3c(=S)nc[nH]c32)C(OC(=O)CCCC)C1OC(=O)CCCC` (stereo unspecified): the growth is 32% in test [1]; 49.5% in [2]; 35.6% in test [3]; 39% in [5]; 30.3% in test [6]; 20.2% in test [7]. For the same compound, the growth in [9] was 10.4%.
Regarding `COc1cc2c(cc1OC)C(Sc1ccc(SC)cc1)c1c(nc(N)c(C#N)c1N)O2` (stereo unspecified), the growth in test [1] is -75.8% (active); in [2] it was -67% (active); in test [3] it was -67.4% (active); in test [4], -75.9% (active); in [5] it was -36.6% (active); in test [6], -56.3% (active). Moreover, the values for the growth in [7], in test [8] and in test [9] were -95.3% (active), -51.2% (active) and -80.6% (active), respectively.
For `CN1CCN(c2nc(NCCCNc3ccnc4cc(Cl)ccc34)c3ccccc3n2)CC1`, the growth in [1] is 59.8%; in test [2], -66.3% (active); in [3], -8.42% (active); in [4], 43.3%; in test [5] it was 66.2%; in [6], 62.5%. Besides, the results for the growth in test [7], in test [8] and in test [9] were -71% (active), 17.7% and -85.6% (active), respectively.
Consider `CCNC(=O)Oc1ccc(/C(=C(\C)c2ccc(Cl)cc2)c2ccc(OCCN3CCCCC3)cc2)cc1`, for which the growth in test [1] is 72.8%; in test [2] it was -8.7% (active); in test [3] it was 51.8%; in test [4], 49.1%; in [5] it was 55%; in test [6] it was 42.7%. The growth in test [7] is 47.8%; in test [8] it was -33.9% (active); in [9], -46.5% (active).
Consider `CCCCCC(=O)Oc1ccc(/C(=C(\C)c2ccc(OC)cc2)c2ccc(OCCN3CCCCC3)cc2)cc1`, for which the growth in [1] was 79.8%; in test [2], 64.3%; in [3], 66.1%; in test [4] it was 70.2%; in test [5] it was 71.1%; in [6], 38.9%. Also, the values for the growth in [7], in test [8] and in [9] were 40.8%, 8.72% (active) and -39.2% (active), respectively.
On to `COc1ccc(NC(=O)c2ccc(/C=C/C(=O)c3ncc[nH]3)cc2)cc1`, for which the growth was 34.1% in test [1]; 95.1% in test [2]; 91.6% in test [3]; 76.9% in [4]; 72.4% in [5]; 88.4% in test [6]. The figures for the growth in [7], in test [8] and in test [9] were 64.1%, 97.8% and 87.3%, respectively.
As to `Cc1nc(Nc2ccc(F)c(Cl)c2)sc1C(=O)O`, the growth is 28.2% in test [1]; 30.8% in test [2]; -19.8% (active) in [3]; 15.4% in [4]; 29.3% in [5]; 15.2% in test [6]. For the same compound, the growth is 24.4% in test [7], 4.37% (active) in test [8] and 19.2% in test [9].
On to `CC(=O)OCCC/C(=C/c1cc2ccccc2c2ccccc12)[N+](=O)[O-]`, for which the growth was -100% (active) in test [1]; -71% (active) in [2]; -54.3% (active) in test [3]; -89.6% (active) in [5]; 7.66% (active) in test [6]; -100% (active) in test [7]. Besides, the growth in [9] was -69.9% (active).

(Values after PubChem BioAssay (NCI).)
